Chronic BCR inh – qHTS Assay to Find Inhibitors of Chronic Active B-Cell Receptor Signaling | ABC-DLBCL IkBa-CBG/CBR reporter, luminescence ratio, 4 h | Potency, µM (doses to about 46.1 µM), without a hit: at the highest dose activity change, negative = inhibition, hits mostly inhibitors | 340,000 tested, 0.05% active; active = well fitted inhibition curve with a large enough effect in the signal ratio, with a control signal flat, not every such curve was filed as active; inconclusive = small, poorly fitted or top-dose-only effect, or effect the other way, or a change in a side signal; the % refers to the signal ratio;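 note: potency is the fitted concentration of half-maximal effect; plate controls were basal doxycycline-induced cells for no effect and cells given 10 µM MG132 for full effect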
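TMD8 ABC-DLBCL cells carrying doxycycline-inducible green luciferase fused to IkappaBalpha plus unfused red luciferase were exposed to compounds (up to 46 uM) for 4 hrs at 37C. Activity came from the overlap-corrected green/red luminescence ratio.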
DT40 TDP1 CPT – qHTS for Inhibitors of human tyrosyl-DNA phosphodiesterase 1 (TDP1): qHTS in cells in presence of CPT. chicken DT40 Tdp1-/-;hTDP1 cells + 20 nM CPT, ATP luminescence, 48 h. Potency, µM (doses to about 46.2 µM), without a hit: at the highest dose activity change, negative = growth inhibition, usual class: inhibitors. 420,000 tested, 12% active; note: potency is the fitted concentration of half-maximal effect; % is set by controls: 0 for no effect and ±100 for the full control effect; nearly all actives have a fitted effect of over 55% in size
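Chicken DT40 Tdp1-/- cells complemented with human TDP1, 400 cells/well, exposed to compounds plus 20 nM camptothecin for at least 48 h at 37 C; viability read as ATP content by CellTiter-Glo luminescence.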
MCF10A rereplic – A quantitative high throughput screen for small molecules that induce DNA re-replication in MCF 10a normal breast cells; MCF 10A DNA re-replication, Hoechst nuclear intensity, 48 h; Potency, µM (top dose mostly 46.1 µM), without a hit: top-dose activity, positive = re-replication, most hits filed as activators; 350,000 tested, 2.9% active; AID 624296, 2012; note: potency is the fitted concentration of half-maximal effect; % of control where 0% means no effect; nearly all actives have a fitted effect of over 50% in size
IL1B secr inh – qHTS for Inhibitors of Inflammasome Signaling: IL-1-beta AlphaLISA Primary Screen | THP-1 LPS/ATP IL-1B secretion, AlphaLISA, 16 h; active compounds read low | activity change, % at 57.5 µM | 360,000 tested, 4.7% active; in the data active = activity change below about -50%; inconclusive = mostly about -30% to -49%; note: % is set by controls: 0 for no effect and ±100 for the full control effect
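THP-1 cells pretreated 1 hr with compounds (up to 57.5 uM final), then stimulated with LPS (250 ng/mL final) plus ATP (1.25 mM final); secreted IL-1B measured by AlphaLISA after 16 hr, decreased signal indicating inhibition.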
SW480 rerep – A quantitative high throughput screen for small molecules that induce DNA re-replication in SW480 colon adenocarcinoma cells. Potency, µM (top dose mostly 46.1 µM), for the others: top-dose re-replication activation, actives largely listed as activators. 340,000 tested, 1.8% active. SW480 DNA re-replication, Hoechst DNA content imaging, 48 h; note: potency is the fitted concentration of half-maximal effect; % of control where 0% means no effect; nearly all actives have a fitted effect of over 55% in size
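Compounds, transferred as 23 nL by pin tool, were incubated with cells for 48 hr; DNA content per nucleus was then quantified by Hoechst staining and fluorescence plate imaging.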
DT40 TDP1 no CPT – qHTS for Inhibitors of human tyrosyl-DNA phosphodiesterase 1 (TDP1): qHTS in cells in absence of CPT; DT40 Tdp1-/- hTDP1 cells, no CPT, ATP luminescence, 48 h; Potency, µM (series often up to 46.2 µM), for the others: top-dose activity change, negative = growth inhibition, hits mostly inhibitors; 420,000 tested, 15% active; AID 686978, 2013; note: potency is the fitted concentration of half-maximal effect; % is set by controls: 0 for no effect and ±100 for the full control effect; nearly all actives have a fitted effect of over 55% in size
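No-CPT arm: Tdp1-/-;hTDP1 DT40 cells (400/well) plus compounds, incubated ≥48 hr at 37 °C. Readout CellTiter-Glo luminescence.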
* marks the source's active call; other numbers are inactive results; ? = inconclusive; nt = not tested or not shown; [ ] = another dose, or the depositor's remark. Sampled rows, rich in hits. Any-hit rate of the full collection: about 19%. Unless noted, calls come from the whole dose curve; as a rule, active = well fitted curve in the direction sought with a large enough effect; inconclusive = small, poorly fitted or top-dose-only effect, or another doubt; inactive = no such curve, though single readings can be large; an effect the other way counts as inactive or inconclusive.

SMILES	Chronic BCR inh	DT40 TDP1 CPT	MCF10A rereplic	IL1B secr inh	SW480 rerep	DT40 TDP1 no CPT
COc1ccc(-c2nc3cnc(OC)nc3n(Cc3cccs3)c2=O)cc1	nt	4%	nt	nt	nt	?
CC/C(=N\NS(=O)(=O)c1ccc(C)cc1)c1ccco1	4%	14%	2%	-2	-9%	-1%
Cc1cc2cc(C(c3nnnn3C3CCCC3)N(Cc3cccnc3)Cc3ccco3)c(=O)[nH]c2cc1C (centres undefined)	10%	?	?	?	?	?
CC(C)(C)N1C(=O)[C@H]2[C@@H](c3ccc(Br)cc3)N3C(=O)N(c4cccc(Cl)c4)C(=O)[C@@]3(Cc3ccccc3)[C@H]2C1=O	3%	?	-10%	-20	-4%	21µM*
Cc1c(CN(C)C)c2c(n1Cc1ccccc1)C(=O)c1ccc(Br)cc1-2	?	?	?	-68*	?	?
N/C(=N\OC(=O)c1ccccc1Cl)c1ccc(Cl)cc1	7%	-26%	0%	24	2%	-27%
O=C(Nc1ccc(Nc2ccccc2)cc1)c1ccco1	-15%	21µM*	?	-100*	6%	21µM*
CC1CCN(Cc2c(C(=O)N/N=C/c3cccc(C(F)(F)F)c3)nnn2-c2nonc2N)CC1	-2%	15µM*	0%	-5	-4%	15µM*
CS(=O)(=O)n1nc(OC(=O)c2cccc3ccccc23)cc1N	?	-28%	3%	-57*	0%	-17%
Clc1ccccc1Cn1c(/C=C/c2ccco2)nc2ccccc21	0%	?	18µM*	?	nt	?
Cc1cccc(/C=C/c2onc(C)c2S(=O)(=O)N2CCC(C(=O)N3CCCCC3)CC2)c1	?	29µM*	0%	-15	-18%	18µM*
COc1ccccc1NC(=O)c1ccc(S(=O)(=O)N(C)c2ccccc2OC)cc1	2%	?	8%	13	2%	?
COc1ccc(C(=O)Nc2ccccc2)cc1NC(=O)c1ccc([N+](=O)[O-])cc1	?	-27%	2%	-63*	2%	?
COc1ccc(CCNC(=O)c2nc(-c3ccc(Cl)cc3)n3c2CCCCC3)c(OC)c1	nt	10µM*	nt	nt	nt	9.2µM*
COc1ccc(-c2noc(CCCC(=O)NCC3CCCO3)n2)cc1 (centres undefined)	15%	-10%	2%	12	-7%	?
COc1ccc(C(=O)/C(C#N)=N/Nc2cccc([N+](=O)[O-])c2)cc1	?	5.8µM*	?	-13	?	4.1µM*
COc1ccccc1C(=O)Nc1nnc(SCc2cc(=O)n3ccc(C)cc3n2)s1	nt	0%	nt	nt	nt	1%
COc1ccc(C(N)c2csc(Nc3ccc(C(=O)NCCCO)cn3)n2)cc1 (centres undefined)	nt	?	nt	-15	nt	?
COc1ccc2cc3cc(C(=O)NCc4ccc(C)cc4)oc3nc2c1	nt	-4%	nt	nt	nt	-16%
Cc1cc(C)c2c(=O)n(CC(=O)Nc3ccc(Br)c(C)c3)sc2n1	-3%	8.2µM*	?	8	?	9.2µM*
COCc1cc(S(=O)c2ccc(Cl)cc2)nc(C)n1 (centres undefined)	?	4.6µM*	15µM*	-9	?	2.9µM*
O=C(Nc1ccncc1)c1ccc2ccccc2c1	?	?	7%	-61*	-3%	13µM*
O=C1C(O)=CC(=C(c2ccccc2)c2ccccc2)c2ccccc21	nt	?	?	-92*	?	?
Cc1cc(S(=O)(=O)NCCc2csc(-c3cccc(F)c3)n2)ccc1F	nt	?	nt	nt	nt	1.3µM*
Clc1ccccc1N=Nc1ccccn1	nt	-19%	-3%	2	-2%	-8%
SMILES	Chronic BCR inh	DT40 TDP1 CPT	MCF10A rereplic	IL1B secr inh	SW480 rerep	DT40 TDP1 no CPT
CCN(CC)CCNC(=O)c1cc(Br)c(N)cc1OC	0%	-7%	-1%	7	-9%	-18%
COc1cc(CNC(=O)Nc2nc(C(N)Cc3ccc(C(F)(F)F)cc3)cs2)cc(OC)c1OC (centres undefined)	nt	13µM*	nt	-59*	nt	12µM*
O=C(Nc1ccc(Cl)cc1)Nc1ccon1	?	18µM*	25%	-20	?	15µM*
CCCCCC[n+]1c(-c2ccc(Cl)cc2Cl)csc1Nc1ccccc1	16%	?	28%	22	0%	23µM*
COc1ccccc1C(=O)NC(=O)CSc1nnc(SC)s1	-2%	4%	-3%	13	-4%	9%
Cc1ccc2c(c1)c1ccc3c(c1n2C)C(=O)C=CC3=O	2%	0.52µM*	?	-3	?	0.58µM*
COc1ccc(C(c2nnnn2C(C)(C)C)N2CCN(c3nc4ccccc4s3)CC2)cc1 (centres undefined)	0%	7%	1%	14	-1%	4%
CCOc1ccc(NC(=O)CN2C(=O)NC3(CCCCCC3)C2=O)cc1	0%	?	-4%	11	-30%	-25%
CCN1CCN(c2ccc(Nc3ccnc4ccccc34)cc2)CC1	?	12µM*	?	-1	15µM*	5.8µM*
O=C(NC1CCN(Cc2ccccc2)CC1)C1CCCN(c2nnc(-n3cccc3)s2)C1 (centres undefined)	4%	?	4%	-22	-6%	?
CCc1nnc(SCC(=O)Nc2ccc(Cl)cc2F)c2cc3occc3n12	nt	23µM*	nt	nt	nt	15µM*
C=CCN1CCN(C(CCC)c2nnnn2Cc2ccco2)CC1 (centres undefined)	?	3%	3%	-11	-15%	-10%
Cc1ccccc1C(=O)N1CCC(C(=O)OCc2ccccn2)CC1	-6%	-3%	0%	12	-2%	-16%
O=C(O)c1ccc(NC(=S)NCc2ccccc2)cc1	0%	?	-8%	29	-5%	0%

High-throughput results from PubChem BioAssay.
